Screening data from PubChem.
In the library only some 0.69% were active in any assay of this set; here they are far more common.
UBC9 SUMO inh = inhibitors of in vitro SUMOylation cascade, primary screen, biochemical, HTRF, uHTS; SUMO-conjugating enzyme UBC9 (Homo sapiens), P63279; HTRF SUMOylation assay, SAE1/SAE2 + UBC9; inhibition, % at 35 µM; actives 0.36% (n = 290,000); in the data active = inhibition above about 50%, passing the limit was not always enough; inconclusive = no clear call, values can overlap the other calls
Target sequence (P63279 whole entry, looked up): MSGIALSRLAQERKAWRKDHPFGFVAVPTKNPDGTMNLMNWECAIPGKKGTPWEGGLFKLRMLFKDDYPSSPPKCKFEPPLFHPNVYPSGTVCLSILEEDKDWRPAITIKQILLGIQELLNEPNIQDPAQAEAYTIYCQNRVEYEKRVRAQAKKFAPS
PERK inhibitor = block of dimerizer-induced PERK translation repression, primary screen, PERK inhibitor project, CHO PERK-DD cells, SEAP luminescence, HTS | AID 1416, 2008 | Eukaryotic translation initiation factor 2-alpha kinase 3 (Homo sapiens), Q9NZJ5 | actives 0.17% (n = 220,000) | inhibition, % at 5.6 µM | CHO PERK-DD fusion, SEAP luminescence translation reporter;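 active = inhibition above the mean inhibition of all tested compounds plus 3 SD, set separately per screening campaign, cut at about 2.9% in these data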;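 note: PERK kinase domain activated by AP20187 dimerizer at 100 nM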
p97 inhibitor = inhibitors of human p97 ATPase, primary screen, biochemical | AID 1481, 2009 | actives 0.42% (n = 220,000) | recombinant p97 ATPase, Kinase-Glo ATP luminescence, 3 h | Transitional endoplasmic reticulum ATPase (Homo sapiens), P55072 | inhibition, % at 8 µM; in the data active = inhibition above about 15%
Redox H2O2 prof = compounds producing H2O2 with reducing agent – biochemical, NIH compound library profiling, artefact control for MLSCN library redox annotation, primary screen | DTT-dependent redox cycling H2O2, phenol red/HRP absorbance; 100% = 100 µM peroxide control, 0% = buffer | activation, % at 10 µM | actives 0.03% (n = 200,000);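 active = activation of at least 50% relative to the plate's high and low controls in the primary single-dose screen; inactive = activation below 50%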;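 note: compound incubated with DTT at 0.8 mM final as the reducing agent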
Hits are given with their value; - = inactive; ? = inconclusive; . = no result given.

SMILES	UBC9 SUMO inh	PERK inhibitor	p97 inhibitor	Redox H2O2 prof
COc1ccc(S(=O)(=O)Nc2cc(SCC(=O)O)c(O)c3ccccc23)cc1	57.3	.	.	.
O=S(=O)(Nc1cc(Sc2cccc3cccnc23)c(O)c2ccccc12)c1ccc(F)cc1	66.9	-	-	-
CN(C)C=Nc1ccc2nc3c(cc2c1)[nH]c1ccccc13	50	.	.	.
O=[N+]([O-])c1ccc(Sc2cccc[n+]2[O-])c2nonc12	66	-	-	.
CCOC(=O)c1nn(-c2ccc(F)cc2)c(C)c1C(C)=O	-	-	-	-
Cc1ccc(Cn2nnc3c(=O)[nH]c(C4CCN(S(=O)(=O)c5ccccc5F)CC4)nc32)cc1	-	.	.	.
Cc1cccn2c(=O)c3cc(C(=O)NC4CCCCCC4)sc3nc12	55	.	.	.
Cc1ccc(C(=O)NNC(=O)c2ccc(NC(=O)C(C)(C)C)cc2)cc1	-	.	.	.
O=C(c1ccc2nc(-c3ccco3)c(-c3ccco3)nc2c1)N1CCN(c2ccccc2)CC1	73.2	-	-	-
CCCc1ccc(OCc2ccc(C(=O)N/N=C/c3cccnc3)o2)cc1	-	.	.	.
COc1cc(NC(=S)Nc2cccnc2)cc(OC)c1	71.7	-	-	-
CCOc1ccc(C(C)=O)cc1COc1ccc(-c2nnco2)cc1	-	.	.	.
COc1ccc2[nH]c3c(=O)n(CCCC(=O)NC4CCCCC4C)c(=S)[nH]c3c2c1 (stereo not given)	58	.	.	.
COc1ccc(CNC(=O)CCC(=O)Nc2cccnc2)cc1	-	.	.	.
COc1ccc(NC(=S)Nc2cccc3cnccc23)cc1	94.0	-	-	-
COc1ccc(/C=C(\C#N)C(=O)OCC(=O)NCc2ccc(Cl)cc2)cc1	-	-	-	.
COc1cc2[nH]c(=O)n(C3CCCCC3)c(=O)c2cc1OC	-	-	-	-
COC(=O)C(NC(C)=O)(Nc1ccc(C)cn1)C(F)(F)F (stereo not given)	-	3.4	-	.
COC(=O)c1cc(S(=O)(=O)N2CCOCC2)c(Cl)cc1N1CCOCC1	-	-	-	-
CCOC(=O)C1CCCN(C(=O)c2csc(-c3ccc4c(c3)CCO4)n2)C1 (stereo not given)	-	-	-	.
COC(=O)C1=CN(c2ccc(F)cc2)C=C(C(=O)OC)C1c1cccc([N+](=O)[O-])c1	-	.	.	.
Cc1ccc(S(=O)(=O)/N=C2/NC(=O)/C(=C\c3cc(Br)cc(Br)c3O)S2)cc1	62.1	.	.	.
CC1(C)CC(=O)C=C(Nc2ccc([N+](=O)[O-])cc2)C1	-	.	.	.
CCOc1ccc(Br)cc1C1C(C(=O)OC)=C(N)Oc2cc(N(C)C)ccc21 (stereo not given)	-	-	-	-
CC(C)(C)c1ccc(OCCC(=O)Nc2cccc(S(=O)(=O)N3CCOCC3)c2)cc1	-	.	.	.
SMILES	UBC9 SUMO inh	PERK inhibitor	p97 inhibitor	Redox H2O2 prof
Cc1cccc(C)c1OCC(=O)N=Nc1c(O)[nH]c2ccc(Br)cc12	59.4	-	-	-
COC(=O)c1cc(C)nc2c1C(=O)C(=O)C=C2N1CCOCC1	99	.	.	.
O=C1/C(=C/c2ccco2)Oc2c1ccc(O)c2CN1CCCCC1	61	-	-	-
Cc1cc(C)cc(OCCN2CCOCC2)c1	-	.	.	.
O=C(O)C1Nc2c(O)cccc2C2C=CCC12 (stereo not given)	97	-	23	-
Cc1[nH]n(-c2ncc(-c3ccccc3)s2)c(=O)c1C(c1ccc(Br)cc1)C(C#N)C#N (stereo not given)	64	-	-	-
CCc1ccc(NSc2ccccc2[N+](=O)[O-])cc1	-	3.2	-	-
Cc1ccc(S(=O)(=O)NCCCC(=O)O)cc1	-	-	-	-
COc1ccc(S(=O)(=O)Nc2cc(S(=O)(=O)c3ccccc3)c(O)cc2C)cc1	-	.	.	.
CC(C)Oc1ccc(CCC(=O)NNC(=O)CCC(=O)O)cc1	-	3.1	-	.
Cc1cc(F)ccc1NC(=O)c1cc(S(=O)(=O)N2CCOCC2)cn1C	-	.	.	.
O=C(NCCS(=O)c1ccc(Cl)cc1)c1cccc(Cl)c1 (stereo not given)	-	-	-	-
Fc1ccc(NC(=S)Nc2cccc3cnccc23)cc1	-	-	-	-
CCOC(=O)c1ccc(N=c2sc(C(=O)OC)cc(=O)n2C2CC2)cc1	.	3.1	-	-
Oc1cccc(/C=N/Nc2cc(N3CCCC3)nc(N3CCCC3)n2)c1	93.4	-	-	-
